# Measured values taken from ChEMBL document CHEMBL3988442, “University of Dundee, Small-Polar-MMV Screening Library” (2021).
# In all, about 67,000 compounds went through this assay and about 300 (0.45%) showed an effect of 50% or more. The sample as a whole holds a higher share of strong results than the screen did.
# Biological target: Polyketide synthase Pks13 (Mycobacterium tuberculosis (strain ATCC 25618 / H37Rv)) (UniProt I6X8D2)
# Assay: Mycobacterium tuberculosis Polyketide synthase 13 Thioesterase (PKS13)
# Assay type: functional
# Set-up: scale not given: in the data most compounds retested in dose-response had high values
# Settings: 30 µM
# Sequence of Polyketide synthase Pks13 (Mycobacterium tuberculosis (strain ATCC 25618 / H37Rv)) (I6X8D2 whole entry): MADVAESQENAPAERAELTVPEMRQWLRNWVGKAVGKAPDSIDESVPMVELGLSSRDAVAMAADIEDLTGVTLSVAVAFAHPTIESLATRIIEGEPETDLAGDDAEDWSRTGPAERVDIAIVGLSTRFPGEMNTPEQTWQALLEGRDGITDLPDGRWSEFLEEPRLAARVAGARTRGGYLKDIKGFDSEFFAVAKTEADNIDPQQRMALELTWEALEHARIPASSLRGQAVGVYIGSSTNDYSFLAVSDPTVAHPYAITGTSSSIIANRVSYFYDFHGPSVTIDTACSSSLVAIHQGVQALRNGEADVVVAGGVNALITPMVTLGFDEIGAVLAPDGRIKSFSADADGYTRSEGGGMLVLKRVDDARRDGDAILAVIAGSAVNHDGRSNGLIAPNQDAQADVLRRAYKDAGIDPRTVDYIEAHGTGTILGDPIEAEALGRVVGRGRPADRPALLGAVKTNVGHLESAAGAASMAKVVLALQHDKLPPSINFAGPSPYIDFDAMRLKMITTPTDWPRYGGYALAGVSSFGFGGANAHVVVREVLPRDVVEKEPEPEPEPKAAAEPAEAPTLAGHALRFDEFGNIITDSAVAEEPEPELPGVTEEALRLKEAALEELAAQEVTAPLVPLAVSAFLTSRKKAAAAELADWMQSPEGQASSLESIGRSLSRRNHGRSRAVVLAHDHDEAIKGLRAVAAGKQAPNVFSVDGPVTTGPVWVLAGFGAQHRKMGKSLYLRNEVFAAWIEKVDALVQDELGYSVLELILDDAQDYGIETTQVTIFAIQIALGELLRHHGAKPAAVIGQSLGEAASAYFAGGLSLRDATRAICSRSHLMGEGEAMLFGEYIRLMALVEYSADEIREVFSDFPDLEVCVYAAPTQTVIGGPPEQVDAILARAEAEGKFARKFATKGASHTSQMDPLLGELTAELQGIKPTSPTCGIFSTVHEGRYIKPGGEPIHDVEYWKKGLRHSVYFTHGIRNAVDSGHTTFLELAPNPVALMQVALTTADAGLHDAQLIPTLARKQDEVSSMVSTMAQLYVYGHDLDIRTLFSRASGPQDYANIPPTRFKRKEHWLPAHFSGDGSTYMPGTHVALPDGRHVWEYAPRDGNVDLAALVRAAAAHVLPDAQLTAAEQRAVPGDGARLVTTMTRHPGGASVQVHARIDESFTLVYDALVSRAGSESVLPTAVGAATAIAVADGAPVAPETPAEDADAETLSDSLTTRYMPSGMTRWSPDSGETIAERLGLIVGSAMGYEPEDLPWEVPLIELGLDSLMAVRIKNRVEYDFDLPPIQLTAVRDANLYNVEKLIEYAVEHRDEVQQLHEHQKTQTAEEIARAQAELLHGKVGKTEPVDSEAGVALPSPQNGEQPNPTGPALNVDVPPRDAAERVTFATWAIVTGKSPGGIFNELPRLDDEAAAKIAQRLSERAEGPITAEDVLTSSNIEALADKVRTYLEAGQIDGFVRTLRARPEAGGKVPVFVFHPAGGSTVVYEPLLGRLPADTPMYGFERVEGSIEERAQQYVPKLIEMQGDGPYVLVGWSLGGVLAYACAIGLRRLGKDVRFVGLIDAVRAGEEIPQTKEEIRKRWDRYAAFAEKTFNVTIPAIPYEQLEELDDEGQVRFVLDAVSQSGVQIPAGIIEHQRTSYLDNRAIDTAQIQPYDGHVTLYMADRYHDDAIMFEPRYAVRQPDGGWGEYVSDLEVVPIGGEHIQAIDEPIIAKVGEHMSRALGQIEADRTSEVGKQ
row,Compound,Percent Effect
1,Cc1noc(C)c1CCC(=O)NCC1(O)CCCN(c2ccccn2)C1 (centres undefined),9.52%
2,CCCn1c(N2CCCC(C)C2)nc2c(C)nn(C)c2c1=O (centres undefined),3.25%
3,NC(=O)CCSc1ccccc1NCc1ccc(Cl)s1,75.8%
4,COCc1noc(-c2ccc(N(C)Cc3ccc(C)o3)nc2)n1,69.6%
5,Cc1nc([C@H]2C[C@@H]3CCN(Cc4scnc4C)C[C@H]3O2)no1,-27.4%
6,O=C(CC1CC1)NC[C@]12COC[C@H]1CN(c1ncc(F)cn1)C2,8.61%
7,CC(Nc1cnn(C)c(=O)c1Cl)c1ccc(F)c(F)c1 (centres undefined),78.5%
8,CCOc1cc(/C=C/c2ncc(C(=O)O)s2)cc(Br)c1O,59.8%
9,O=C(c1ccc(-n2ccnc2)cc1)N1CCN(c2cnccn2)CC1,64.5%
10,CN(C)C(=O)CO[C@@H]1CC[C@H]2[C@H]1OCCN2C(=O)C1CCOCC1,-1.73%
11,Cc1nnc([C@@H]2CC[C@@H]3[C@@H](CCN3Cc3ccccn3)O2)o1,-21.9%
12,COc1cc2nc(NCc3ccc(C)nc3)nc(N)c2cc1OC,-17.5%
13,OCCCN1CCCC1c1nc(Cc2ccc(F)cc2)no1 (centres undefined),11.8%
14,CC(=O)c1ccc(N2CCC(CO)(CCOc3ccccc3)CC2)nc1,8.13%
15,O=C(c1ncccn1)N1C[C@H]2CCC[C@@]2(COCc2ccncc2)C1,-14.6%
16,CCc1nnc(Nc2cccc(C3CCN(C(=O)CNC)CC3)n2)s1,-24.5%
17,O=C(Cc1cnccn1)N1C[C@H]2CC[C@@H]1CN(Cc1cscn1)C2,-24.8%
18,CCc1[nH]c2c(CNc3cc(C)nc(NC)n3)cc(C)cc2c1C,5.91%
19,Cc1ccc(C)c(-n2ncc(C(=O)NCC3COC(C)(C)O3)c2N)c1 (centres undefined),66.6%
20,O=C(COCc1ccccc1Cl)N1CCN(c2ncccn2)CC1,0.958%
21,CCCOc1ccccc1CCCNc1ncnc2oc(C)nc12,18%
22,Cn1cc(CN2C[C@@H]3OCCN(CC4CCCC4)[C@@H]3C2)cn1,-22.6%

row,Compound,Percent Effect
1,O=C1CC(NCc2cnc(C3CCCCC3)nc2)CN1c1ccccc1 (centres undefined),-18%
2,CC1CCN(S(=O)(=O)c2cccn(CC(=O)NC3CCCC3)c2=O)CC1,3.17%
3,CCOCC1CN(C(=O)c2cccn2C)Cc2cnn(CC3CC3)c21 (centres undefined),-11.3%
4,O=C(C1CCC1)N1CCO[C@H]2[C@H](OCCCn3cccn3)CC[C@@H]21,-40.4%
5,Cc1nc(CNC(=O)N2CCN(c3ccc(Cl)cn3)CC2)no1,7.54%
6,Cc1cnc(N2CCCC3(COCCN(c4nccs4)C3)C2)nc1 (centres undefined),-20.9%
7,COCCCN1C(=O)CC[C@H]2CN(Cc3ccc4occc4c3)CC[C@H]21,-8.86%
8,NC(=O)c1cc(-n2cc(-c3cccc(C(=O)O)c3)cn2)cs1,-18.4%
9,CCOC(=O)N1CCN(C(=O)C2CC(=O)N(c3ccccc3Br)C2)CC1 (centres undefined),50.9%
10,CCc1cnc(N2CC[C@H]3[C@@H]2CCC(=O)N3CC2CCOCC2)nc1,88.2%
11,Cc1noc([C@]23COC[C@H]2CN(S(=O)(=O)N(C)C)C3)n1,-30.1%
12,Cc1cc(CN2CC[C@H]3C[C@H](C)O[C@@H]3C2)no1,-27.6%
13,CCc1ccc(CN2CC[C@H]3C[C@H](c4nnc(C)[nH]4)O[C@@H]3C2)o1,32%
14,Cn1cc(CN2C[C@H]3CCC[C@@H](CNc4nccn4C)[C@H]3C2)cn1,-23.6%
15,O=C(c1cnccn1)N1CCN2C[C@H](OCc3ccccn3)C[C@H]2C1,-10.5%
16,COc1ccc(-c2ccnc3nc(N4CCCC4)[nH]c(=O)c23)cc1OC,-15.2%
17,CCCNC(=O)c1nc2c(o1)CN(C(=O)CN(C)C)C2,-38.7%
18,COCCc1noc(-c2cn(Cc3ccccc3C)nn2)n1,-13.8%
19,O=C1CC(NCc2cnc(-c3cccs3)nc2)CN1c1ccccc1 (centres undefined),-18.1%
20,CN(C)S(=O)(=O)N1C[C@H]2CCC[C@@]2(COCc2cccnc2)C1,-34%
21,CN(Cc1ccc(N2CCCCC2)cc1)Cc1noc(C(C)(C)C)n1,85.2%
22,COc1ccc2nc(C3CC3)cc(C(=O)NCC(=O)N(C)C)c2c1,-13.4%

row,Compound,Percent Effect
1,CC(C)CNC(=O)N1CC[C@@H]2CN(Cc3cccnc3)S(=O)(=O)[C@@H]2CC1,-16.3%
2,COCc1noc(-c2ccc(N(C)Cc3ncccc3C)nc2)n1,5.81%
3,CN(Cc1ccc(N2CCOCC2)cc1)Cc1noc(C(C)(C)C)n1,21.8%
4,O=C(CCc1ccccc1)N1C[C@@H]2CN(Cc3ccoc3)CCO[C@@H]2C1,-7.96%
5,O=C(c1cc(-c2ccco2)nc2c(Cl)cccc12)N1C[C@H]2CNC[C@H]2C1,-42.7%
6,Cn1cnc(-c2nc(C(=O)NCC3CCCO3)c3ccccn23)c1 (centres undefined),5.5%
7,COc1ccccc1N1CCC(CNCc2cccc(OC)c2OC)C1 (centres undefined),-8.68%
8,Cc1n[nH]c(SCC(=O)N2C[C@H]3CC[C@@H]2CN(c2ncccn2)C3)n1,53.5%
9,O=C(NC1CCC1)[C@H]1C[C@@H]2CN(C(=O)Nc3ccc(F)cc3)C[C@H]1O2,5.75%
10,O=C([C@H]1COC[C@H]2CN(C3CCCC3)C[C@H]21)N1CCCCO1,-0.965%
11,c1ccc(O[C@@H]2CN(Cc3nccs3)[C@@H]3CCCO[C@@H]32)nc1,-21.3%
12,Cc1noc(C)c1CN1C[C@@H]2CCCO[C@@H]2[C@H](NS(C)(=O)=O)C1,-27.6%
13,Cc1noc(C)c1CN1C[C@@H]2OCCN(Cc3cnn(C)c3)[C@@H]2C1,-27.8%
14,CN(C)c1nccc(-c2c[nH][nH]c2=O)n1,51.4%
15,O=C(c1cnccn1)N1CC[C@H]2C[C@@H](c3ccncn3)O[C@@H]2C1,-4.56%
16,CN1CCC(NC(=O)c2cc(Cl)cc(Br)c2O)C1=O (centres undefined),11.2%
17,CN(C)S(=O)(=O)c1ccc(-c2nc(C#N)c(NC(C)(C)C)o2)o1,-2.58%
18,CCN1CCC(NC(=O)Cc2csc(C(C)(C)C)n2)CC1,-28.7%
19,COC(=O)c1sc2cccc(F)c2c1CNC(=O)C1CCCO1 (centres undefined),1.86%
20,Cn1ncc(C(=O)OCC2CCN(c3ccccc3)C2)c1C(F)F (centres undefined),11.4%
21,COc1cccc(CN2CCC3(CCN(c4ncc(C)cn4)CC3)C2)c1,66.7%
22,CCNc1ncc(C(=O)N2CCc3c(nc(C)nc3N(C)C)C2)cn1,50.1%

row,Compound,Percent Effect
1,CCN(CC)C(=O)CCNc1cncc(-n2nc(C)cc2C)n1,10.2%
2,CCCN1CCN(C(=O)c2ccnc(N)c2)[C@H]2CS(=O)(=O)C[C@H]21,-5.18%
3,CCN(Cc1ccccc1)C(=O)c1cc(C2CCCN2C)ccn1 (centres undefined),-15.7%
4,O=c1[nH]c(N2CCCCC2)nc2nccc(-c3ccc4c(c3)OCO4)c12,-6.64%
5,COc1ccc(-c2cc(C[C@@H]3C[C@H](N(C)C)C3(C)C)no2)cc1,53.8%
6,Cc1noc([C@@]23CCO[C@@H]2CCN(C(=O)c2ccsc2)C3)n1,-23.9%
7,CCOCc1ccc(CNc2cncc(-n3cccn3)n2)cc1,-10.5%
8,COc1cc(/C=C/c2ncc(C(=O)O)s2)cc(Cl)c1O,64.9%
9,Cc1nc[nH]c1CN1CCN(C(=O)c2cccs2)[C@H]2CS(=O)(=O)C[C@H]21,-7.55%
10,Cc1cc(C)c2cc(CNC(C)C)c3nn(C)c(=O)n3c2c1,52.3%
11,CN(C)[C@H]1C[C@@H](Cc2cc(-c3ccc(F)cc3)on2)C1(C)C,-26.6%
12,c1cnc(N2CCC3(CCCN(CC4CCCCC4)C3)C2)cn1 (centres undefined),66.6%
13,O=C1CN([C@@H]2CC[C@@H](NS(=O)(=O)c3ccccc3F)[C@H]2O)CCN1,-2.59%
14,CC(C)OCc1ncn2c1CN(Cc1nccs1)CCC2,54.5%
15,Cc1n[nH]c(C)c1CCC(=O)NCC1(O)CCN(c2ccccn2)C1 (centres undefined),61.1%
16,COc1ccc(-c2ccnc3nc(N4CCCCC4)[nH]c(=O)c23)cc1,75%
17,Cc1noc(C)c1CN1C(=O)[C@H]2CC[C@@H]1CN(Cc1cscn1)C2,7.07%
18,CN(C)C[C@@H]1CN(C(=O)c2cc(F)ccc2F)C[C@@H]1CO,-27.8%
19,N#Cc1cccc(N2CCC(CO)(CCOc3ccccc3)CC2)n1,128%
20,COc1cccc(-c2cc(NCCO)nc3[nH]ccc23)n1,7.17%
21,CNC(=O)c1cc2c(nc1NCC1CC1)CCN(S(=O)(=O)C1CC1)CC2,-32.9%
22,Cc1cccc(CN2C[C@H]3C[C@H](C(=O)NCc4cccnc4)[C@@H](C2)O3)c1,2.63%

row,Compound,Percent Effect
1,O=C(Nc1cnccn1)[C@H]1CO[C@H]2CCN(c3ncc(F)cn3)C[C@H]2C1,-40.3%
2,CC(NC(=O)CN(C)S(C)(=O)=O)c1nnc2n1CCCCC2 (centres undefined),76.2%
3,COCCN1CCc2cc(C(=O)N(C)C)c(NC(C)C)nc2CC1,-2.98%
4,CN1CC[C@H]2CN(C(=O)c3csc(Cc4ccccc4)n3)C[C@H]21,-37.9%
5,O=C([C@@H]1COC[C@H]2CN(CC3CCCC3)C[C@H]21)N1CCOCC1,-31.7%
6,Cc1nc(CC(=O)NCCN2CCC(c3ccccc3C)C2)cs1 (centres undefined),5.3%
7,CS(=O)(=O)CCCSc1n[nH]c(-c2ccc3c(c2)CCC3)n1,66.3%
8,CC1(C(=O)NCc2cccnc2Oc2ccc(F)c(F)c2)CCCNC1 (centres undefined),63.7%
9,CNC(=O)[C@H]1C[C@@H]2CN(Cc3ccc(C)cc3)C[C@H]1O2,-2.73%
10,COCCN1C[C@@H]2CN(Cc3ccoc3)CCC[C@]2(C(=O)O)C1,-27.8%
11,O[C@]12CCNC[C@H]1CN(c1nccc3ccccc13)CC2,-2.31%
12,COc1cccc(-c2noc(-c3ccc(NCCCO)nc3)n2)c1OC,40.8%
13,Cc1nnc([C@H]2CCN(CCCc3ccccc3)C2)o1,8.46%
14,CCC1(CC)Cc2ccccc2-c2nc(NCCO)[nH]c(=O)c21,-180%
15,CN(C)[C@@H]1CN(C(=O)Cc2cccc(F)c2)[C@@H]2CCCO[C@H]12,-3.8%
16,COc1ccc(-n2nnnc2C(C)(C)Nc2ccc(C)cc2C)cc1,-14.4%
17,Cc1cc(C)n(-c2cncc(NCCNC(=O)c3cccnc3)n2)n1,2.44%
18,Cc1nnc(C[C@@H]2COC[C@H]3CN(C(=O)c4ccco4)C[C@@H]23)o1,-27.6%
19,CCn1c(SCC(=O)N2CCOCC2)nc2cc(C)[nH]c2c1=O,11.1%
20,CC(C)N(CCC#N)C(=O)c1cnc(-c2ccc3c(c2)OCO3)s1,46.5%
21,CCOC(=O)[C@@H]1[C@@H](c2ccccc2)CN2CCN(C(C)=O)C[C@H]12,0.569%
